Measured values as given in ChEMBL document CHEMBL3988442, “University of Dundee, Small-Polar-MMV Screening Library” (2021).
For some of these results: Entries with a potency or affinity are not part of this list.

Tests used:
Parameters in all cases: scale not given: direction of the effect not stated beside the values
[1] = molecular target: Protein translocase subunit SecA (Escherichia coli (strain K12)) (UniProt P10408); test: Assay to Identify E. coli SecA ATPase Inhibitors; format: functional; conditions: 30 µM
Sequence of Protein translocase subunit SecA (Escherichia coli (strain K12)) (P10408 whole entry): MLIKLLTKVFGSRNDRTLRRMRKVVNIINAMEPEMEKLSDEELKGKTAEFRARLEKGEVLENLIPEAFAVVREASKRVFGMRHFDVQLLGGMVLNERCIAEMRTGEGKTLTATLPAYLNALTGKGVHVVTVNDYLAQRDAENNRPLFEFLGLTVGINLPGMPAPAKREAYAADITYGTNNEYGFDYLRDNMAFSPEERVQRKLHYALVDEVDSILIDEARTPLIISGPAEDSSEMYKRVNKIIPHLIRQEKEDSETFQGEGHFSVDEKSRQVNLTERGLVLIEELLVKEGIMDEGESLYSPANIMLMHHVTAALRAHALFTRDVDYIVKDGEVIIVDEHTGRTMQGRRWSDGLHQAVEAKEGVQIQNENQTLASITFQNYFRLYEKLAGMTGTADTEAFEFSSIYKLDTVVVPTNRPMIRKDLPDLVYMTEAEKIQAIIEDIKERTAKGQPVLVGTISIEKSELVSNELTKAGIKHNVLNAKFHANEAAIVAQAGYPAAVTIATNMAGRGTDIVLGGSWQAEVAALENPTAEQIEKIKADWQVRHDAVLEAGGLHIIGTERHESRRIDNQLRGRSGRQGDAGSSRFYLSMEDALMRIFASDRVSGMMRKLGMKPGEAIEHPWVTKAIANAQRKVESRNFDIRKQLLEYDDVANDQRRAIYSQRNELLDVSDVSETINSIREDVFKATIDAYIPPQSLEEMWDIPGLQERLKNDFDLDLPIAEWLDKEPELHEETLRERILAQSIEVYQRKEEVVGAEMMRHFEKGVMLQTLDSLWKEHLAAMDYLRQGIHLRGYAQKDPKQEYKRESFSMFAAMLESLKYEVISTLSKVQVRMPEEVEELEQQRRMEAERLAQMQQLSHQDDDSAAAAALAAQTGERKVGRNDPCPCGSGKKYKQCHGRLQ

[2] = molecular target: T1, Ubiquitin-activating enzyme e1, putative (Leishmania donovani (strain BPK282A1)) (UniProt E9BSI1); test: Leishmania donovani Ubiquitin Activating Enzyme (LdE1); format: functional; conditions: 30 µM
T1 sequence (whole entry): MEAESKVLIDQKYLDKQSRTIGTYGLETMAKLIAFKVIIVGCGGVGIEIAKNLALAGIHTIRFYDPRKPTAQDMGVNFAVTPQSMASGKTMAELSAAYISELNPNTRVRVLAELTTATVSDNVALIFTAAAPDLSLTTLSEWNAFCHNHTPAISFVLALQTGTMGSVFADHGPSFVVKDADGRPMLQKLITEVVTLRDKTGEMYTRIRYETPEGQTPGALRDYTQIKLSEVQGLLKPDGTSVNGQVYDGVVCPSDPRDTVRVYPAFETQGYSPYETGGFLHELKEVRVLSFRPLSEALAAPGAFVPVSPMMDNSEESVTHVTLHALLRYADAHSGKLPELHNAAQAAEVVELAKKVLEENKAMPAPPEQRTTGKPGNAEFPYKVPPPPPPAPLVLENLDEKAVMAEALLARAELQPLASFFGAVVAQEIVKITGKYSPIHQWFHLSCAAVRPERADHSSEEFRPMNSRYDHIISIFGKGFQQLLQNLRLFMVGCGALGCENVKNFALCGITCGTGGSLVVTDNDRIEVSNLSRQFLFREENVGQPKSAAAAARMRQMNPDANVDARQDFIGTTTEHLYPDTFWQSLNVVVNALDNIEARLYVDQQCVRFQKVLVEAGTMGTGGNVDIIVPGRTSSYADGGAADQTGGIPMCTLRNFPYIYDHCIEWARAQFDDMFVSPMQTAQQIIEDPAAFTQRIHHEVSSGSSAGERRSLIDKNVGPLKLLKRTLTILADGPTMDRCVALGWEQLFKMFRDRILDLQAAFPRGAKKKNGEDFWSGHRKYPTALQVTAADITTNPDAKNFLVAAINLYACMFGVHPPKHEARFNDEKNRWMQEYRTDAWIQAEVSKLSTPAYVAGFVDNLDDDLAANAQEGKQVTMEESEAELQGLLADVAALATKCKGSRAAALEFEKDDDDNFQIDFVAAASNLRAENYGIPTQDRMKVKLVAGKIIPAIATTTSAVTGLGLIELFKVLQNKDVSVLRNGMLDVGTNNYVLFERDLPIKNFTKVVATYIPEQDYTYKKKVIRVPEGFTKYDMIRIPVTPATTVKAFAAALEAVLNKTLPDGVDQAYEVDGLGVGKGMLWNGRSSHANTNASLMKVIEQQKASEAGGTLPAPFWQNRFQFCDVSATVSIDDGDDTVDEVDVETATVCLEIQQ

[3] = molecular target: AMP-activated protein kinase, AMPK (Homo sapiens) (UniProt P54646+O43741+P54619+Q9UGJ0+Q9Y478+Q13131+Q9UGI9); test: AMP-dependent Kinase enzyme assay. An in vitro enzyme assay that detects ADP turnover that is directly proportional to AMPK activity. This uses naive AMPK that is activated during the assay with MK-8722; format: functional; conditions: 30 µM
[4] = molecular target: Sialic acid-binding Ig-like lectin 9 (Homo sapiens) (UniProt Q9Y336); test: Hs-Siglec9 ALPHAscreen SOP 20170721; conditions: 10 µM
Sequence of Sialic acid-binding Ig-like lectin 9 (Homo sapiens) (Q9Y336 whole entry): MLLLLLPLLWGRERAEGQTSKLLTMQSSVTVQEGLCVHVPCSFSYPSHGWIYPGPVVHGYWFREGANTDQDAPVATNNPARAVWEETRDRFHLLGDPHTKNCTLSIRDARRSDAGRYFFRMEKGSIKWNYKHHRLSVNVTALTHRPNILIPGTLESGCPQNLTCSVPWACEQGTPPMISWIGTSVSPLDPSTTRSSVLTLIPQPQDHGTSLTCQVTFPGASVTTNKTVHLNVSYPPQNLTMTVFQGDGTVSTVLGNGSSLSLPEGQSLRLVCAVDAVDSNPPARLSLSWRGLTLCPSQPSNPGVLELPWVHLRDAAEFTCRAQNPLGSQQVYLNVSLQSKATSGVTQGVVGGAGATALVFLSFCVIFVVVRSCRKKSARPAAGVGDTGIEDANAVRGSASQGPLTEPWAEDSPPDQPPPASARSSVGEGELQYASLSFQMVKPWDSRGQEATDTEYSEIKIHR

[5] = system: Trypanosoma cruzi; test: Trypanosoma cruzi phosphomannomutase and mannose-1-phosphate guanylyltransferase assay; format: functional; conditions: 10 µM
[6] = molecular target: T2, Arginase-2, mitochondrial (Homo sapiens) (UniProt P78540); test: in vitro enzyme assay to detect the production of urea directly proportional to the activity of Arginase II; format: functional; conditions: 33.3 µM; also: in the data most compounds retested in dose-response had high values
T2 sequence (whole entry): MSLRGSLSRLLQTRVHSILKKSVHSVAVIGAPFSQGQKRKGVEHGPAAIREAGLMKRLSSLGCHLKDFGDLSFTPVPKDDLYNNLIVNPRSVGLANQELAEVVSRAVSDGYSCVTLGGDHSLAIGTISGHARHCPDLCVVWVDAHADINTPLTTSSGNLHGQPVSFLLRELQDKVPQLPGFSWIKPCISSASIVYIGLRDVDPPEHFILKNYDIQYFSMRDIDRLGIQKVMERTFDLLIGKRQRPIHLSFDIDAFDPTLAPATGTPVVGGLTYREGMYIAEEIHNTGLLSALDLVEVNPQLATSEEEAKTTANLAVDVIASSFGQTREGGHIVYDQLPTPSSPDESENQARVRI

[7] = molecular target: T3, Proteasome subunit beta (Trypanosoma cruzi) (UniProt O96673); test: Trypanosoma cruzi proteasome chymotrypsin-like activity (TcProtChymo) assay.; also: in the data most compounds retested in dose-response had high values; format: functional; conditions: 9.37 µM
T3 sequence (whole entry): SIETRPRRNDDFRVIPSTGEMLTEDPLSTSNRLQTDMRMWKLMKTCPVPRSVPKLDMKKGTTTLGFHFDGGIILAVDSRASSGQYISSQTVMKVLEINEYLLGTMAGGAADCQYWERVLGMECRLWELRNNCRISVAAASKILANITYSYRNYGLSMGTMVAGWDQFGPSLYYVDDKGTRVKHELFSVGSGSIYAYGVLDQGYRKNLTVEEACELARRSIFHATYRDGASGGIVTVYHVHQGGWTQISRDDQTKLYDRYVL

[8] = organism: Homo sapiens; test: To identify inhibition of the IFN signalling (Jak-Stat) pathway via expression of an eGFP reporter gene under the control of an IFN-stimulated response element (ISRE) containing MxA promoter.; format: functional; conditions: 30 µM
[9] = molecular target: T4, Tyrosyl-tRNA synthetase, putative (Trypanosoma cruzi (strain CL Brener)) (UniProt Q4DSP6); test: Trypanosoma cruzi tyrosyl tRNA synthetase (TcYRS) _High Tyrosine SOP; format: functional; conditions: 30 µM; also: in the data most compounds retested in dose-response had high values
T4 sequence (whole entry): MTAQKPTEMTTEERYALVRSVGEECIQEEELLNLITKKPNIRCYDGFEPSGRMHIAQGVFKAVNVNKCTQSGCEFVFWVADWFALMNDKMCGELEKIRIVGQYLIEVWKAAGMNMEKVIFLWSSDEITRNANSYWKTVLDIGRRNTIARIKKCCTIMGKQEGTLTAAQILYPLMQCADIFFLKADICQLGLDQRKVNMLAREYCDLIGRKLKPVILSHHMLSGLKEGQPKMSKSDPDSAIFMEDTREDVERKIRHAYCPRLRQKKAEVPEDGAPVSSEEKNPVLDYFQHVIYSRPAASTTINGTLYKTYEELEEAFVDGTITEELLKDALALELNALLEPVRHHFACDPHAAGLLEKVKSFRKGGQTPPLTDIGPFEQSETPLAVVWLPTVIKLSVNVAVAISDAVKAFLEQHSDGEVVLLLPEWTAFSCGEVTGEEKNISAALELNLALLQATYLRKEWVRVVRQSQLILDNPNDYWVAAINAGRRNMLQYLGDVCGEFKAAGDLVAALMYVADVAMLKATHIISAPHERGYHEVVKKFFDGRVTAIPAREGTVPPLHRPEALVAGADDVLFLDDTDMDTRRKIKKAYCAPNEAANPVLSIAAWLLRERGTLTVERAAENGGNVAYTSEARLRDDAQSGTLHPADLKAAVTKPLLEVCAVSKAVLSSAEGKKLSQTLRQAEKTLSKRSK

[10] = molecular target: T4, Tyrosyl-tRNA synthetase, putative (Trypanosoma cruzi (strain CL Brener)); test: Trypanosoma cruzi tyrosyl tRNA synthetase (TcYRS) SOP; format: functional; conditions: 30 µM
[11] = molecular target: Chromo domain-containing protein 1 (Saccharomyces cerevisiae (strain ATCC 204508 / S288c) (Baker's yeast)) (UniProt P32657); test: ScCHD-1 Enzyme Inhibition Assay; format: functional; conditions: 30 µM; also: in the data most compounds retested in dose-response had high values
Sequence of Chromo domain-containing protein 1 (Saccharomyces cerevisiae (strain ATCC 204508 / S288c) (Baker's yeast)) (P32657 whole entry, the tested form may be a part): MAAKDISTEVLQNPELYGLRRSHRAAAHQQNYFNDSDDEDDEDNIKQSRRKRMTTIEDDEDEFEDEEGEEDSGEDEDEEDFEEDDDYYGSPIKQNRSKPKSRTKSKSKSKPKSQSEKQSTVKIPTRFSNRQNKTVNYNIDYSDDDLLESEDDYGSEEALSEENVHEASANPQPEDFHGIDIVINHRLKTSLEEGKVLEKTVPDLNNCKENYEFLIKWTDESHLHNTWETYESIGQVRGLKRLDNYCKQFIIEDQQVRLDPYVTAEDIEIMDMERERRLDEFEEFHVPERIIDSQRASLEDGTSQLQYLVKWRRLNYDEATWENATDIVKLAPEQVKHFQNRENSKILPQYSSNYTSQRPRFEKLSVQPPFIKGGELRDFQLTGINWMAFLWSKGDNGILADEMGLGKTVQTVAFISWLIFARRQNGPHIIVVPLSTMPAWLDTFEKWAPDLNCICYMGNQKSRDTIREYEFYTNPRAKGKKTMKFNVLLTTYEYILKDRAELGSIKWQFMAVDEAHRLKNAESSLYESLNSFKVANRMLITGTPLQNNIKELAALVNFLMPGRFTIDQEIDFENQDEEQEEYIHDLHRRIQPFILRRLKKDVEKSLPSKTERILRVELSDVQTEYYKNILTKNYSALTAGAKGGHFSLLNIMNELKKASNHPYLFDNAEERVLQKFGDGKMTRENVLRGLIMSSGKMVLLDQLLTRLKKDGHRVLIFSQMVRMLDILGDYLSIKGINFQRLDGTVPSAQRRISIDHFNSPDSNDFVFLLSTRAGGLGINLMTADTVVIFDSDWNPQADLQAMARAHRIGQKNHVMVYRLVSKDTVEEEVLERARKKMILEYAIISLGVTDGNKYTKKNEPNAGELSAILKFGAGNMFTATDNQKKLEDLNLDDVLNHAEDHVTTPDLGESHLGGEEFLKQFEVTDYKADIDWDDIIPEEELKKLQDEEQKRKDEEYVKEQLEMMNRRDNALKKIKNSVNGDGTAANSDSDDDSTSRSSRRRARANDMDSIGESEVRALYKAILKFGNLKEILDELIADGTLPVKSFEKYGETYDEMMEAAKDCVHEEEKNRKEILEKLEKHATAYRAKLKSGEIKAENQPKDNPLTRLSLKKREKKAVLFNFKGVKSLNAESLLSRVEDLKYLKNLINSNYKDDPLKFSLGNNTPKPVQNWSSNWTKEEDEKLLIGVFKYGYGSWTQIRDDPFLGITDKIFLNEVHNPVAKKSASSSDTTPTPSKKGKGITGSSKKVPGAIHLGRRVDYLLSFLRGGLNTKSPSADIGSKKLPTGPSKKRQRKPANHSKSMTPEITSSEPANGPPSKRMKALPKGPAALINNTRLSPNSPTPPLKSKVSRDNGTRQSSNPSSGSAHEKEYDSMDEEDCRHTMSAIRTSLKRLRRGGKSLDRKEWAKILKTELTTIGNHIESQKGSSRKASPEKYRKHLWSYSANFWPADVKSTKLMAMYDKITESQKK

| SMILES | Percent Effect [1] [%] | Percent Effect [2] [%] | Percent Effect [3] [%] | Percent Effect [4] [%] | Percent Effect [5] [%] | Percent Effect [6] [%] | Percent Effect [7] [%] | Percent Effect [8] [%] | Percent Effect [9] [%] | Percent Effect [10] [%] | Percent Effect [11] [%] |
| --- | --- | --- | --- | --- | --- | --- | --- | --- | --- | --- | --- |
| CN1CCOC(CNCc2cccc(OCC(F)(F)F)c2)C1 (stereo not drawn) | -3.56 | 5.06 | -19.3 | 12.1 | -1.79 | 0.38 | -6.31 | 0.0497 | 4.43 | 1.27 | -2.57 |
| CCS(=O)(=O)c1ccccc1N1CCC(NC(=O)NC2CCCC2)CC1 | -5.55 | 10.8 | 5.69 | 8.77 | 0.279 | -3.14 | -1.62 | 16 | 6.93 | 13.4 | -1.94 |
| Cn1cc(C(=O)CC2CCCN2C(=O)c2n[nH]c3ccccc23)cn1 (stereo not drawn) | -2.35 | 1.27 | 3.62 | 0.382 | 2.56 | 1.94 | 7.03 | -8.13 | 7.29 | 2.53 | -9.86 |
| Cc1ccc(CC(=O)N2CCCC(c3nc(C)cs3)C2)cn1 (stereo not drawn) | -5.58 | -2.7 | -3.92 | 13.4 | -0.0929 | -0.554 | 0.539 | -13.1 | 0.99 | -6.1 | 7.44 |
| Cc1noc(C)c1CN1CC2(CCN(C(=O)c3cscn3)CC2)CC1=O | -5.65 | 10.4 | 0.445 | 16.6 | 5.01 | -5.52 | 14.1 | 0.0432 | 6.45 | 11.1 | -2.57 |
| CCc1nc(C)c([C@H]2CN(C)C[C@@H]2C(=O)Nc2ccc(OC)cc2)[nH]1 | -5.53 | 5.41 | -1.46 | 2.65 | 1.16 | -2.86 | 8.28 | 1.5 | 8.99 | 12.2 | -4.67 |
| CCOCCNc1nc(C2CCCC2)nc2c1cnn2C | -4.35 | 2.74 | 6.03 | -4.4 | 0.588 | 2.73 | 1.6 | 17.1 | 1.07 | 5 | 2.02 |
| O=C(CN1CCCCCCC1=O)NCc1ccccn1 | -1.09 | 5.48 | -2.69 | 1.29 | 2.78 | 2.4 | 1.46 | 0.819 | 5.21 | 11.1 | -5.16 |
